From the supplement of paper PMC6555819

Key:
Assay in all cases: PBM binding z-score (relative to random genomic background probes); higher = stronger binding; sequences stand for … in GC…GCGATTGACAGCGTAGAATGAAGG
[1] = tested on: FXR:RXRa (NR concentration 270 nM, RXRa partner concentration 90 nM)
Method in brief: (§1)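 Antibodies against each partner of ligand-free nuclear receptor dimers (one per run) detected binding on custom Agilent 4×180K protein-binding microarrays after 1 h incubation. The double-stranded probes had 34-nt variable regions carrying direct-repeat seeds, single-nucleotide variants, half-site ablations and random human genomic background sequences. Binding z-scores, from regression-normalized fluorescence, use the random background probes as reference.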

[2] = tested on: LXRa:RXRa (NR concentration 270 nM, RXRa partner concentration 90 nM)
Method in brief: as §1

[3] = tested on: LXRa homodimer (NR concentration 270 nM)
Method in brief: as §1

[4] = tested on: LXRb:RXRa (NR concentration 270 nM, RXRa partner concentration 90 nM)
Method in brief: as §1

[5] = tested on: LXRb homodimer (NR concentration 270 nM)
Method in brief: as §1

[6] = tested on: PPARa:RXRa (NR concentration 270 nM, RXRa partner concentration 90 nM)
Method in brief: as §1

[7] = tested on: PPARg:RXRa (NR concentration 180 nM, RXRa partner concentration 90 nM)
Method in brief: as §1

[8] = tested on: PPARg:RXRa 270nM:90nM, anti-RXR (NR concentration 270 nM, RXRa partner concentration 90 nM)
Method in brief: as §1

[9] = tested on: PPARg:RXRa 30nM:10nM, anti-RXR (NR concentration 30 nM, RXRa partner concentration 10 nM)
Method in brief: as §1

[10] = tested on: PPARg:RXRa 90nM:30nM, anti-RXR (NR concentration 90 nM, RXRa partner concentration 30 nM)
Method in brief: as §1

[11] = tested on: PPARg:RXRa DBDmut IVT, anti-RXR (DBD mutation: RXRa K156A/R161A, NR concentration 270 nM, RXRa partner concentration 90 nM)
Method in brief: as §1

[12] = tested on: PPARg:RXRa IVT, anti-PPARg (NR concentration 270 nM, RXRa partner concentration 90 nM)
Method in brief: as §1

[13] = tested on: PPARg DBDmut:RXRa IVT, anti-PPARg (DBD mutation: PPARg1 K132A/R137A, NR concentration 270 nM, RXRa partner concentration 90 nM)
Method in brief: as §1

[14] = tested on: PPARg DBDmut IVT, anti-PPARg (DBD mutation: PPARg1 K132A/R137A, NR concentration 270 nM)
Method in brief: as §1

[15] = tested on: PPARg homodimer (NR concentration 180 nM)
Method in brief: as §1

[16] = tested on: PXR:RXRa (NR concentration 270 nM, RXRa partner concentration 90 nM)
Method in brief: as §1

[17] = tested on: PXR homodimer (NR concentration 270 nM)
Method in brief: as §1

[18] = tested on: RARa:RXR (NR concentration 270 nM, RXRa partner concentration 90 nM)
Method in brief: as §1

[19] = tested on: RARa homodimer (NR concentration 270 nM)
Method in brief: as §1

[20] = tested on: RARb:RXRa (NR concentration 270 nM, RXRa partner concentration 90 nM)
Method in brief: as §1

Sequence: CATTACGGGTCACTGACAGGTTATAGCATTTGGA
- PBM binding z-score [1]: 5.82
- PBM binding z-score [2]: 5.1
- PBM binding z-score [3]: 1.52
- PBM binding z-score [4]: 4.09
- PBM binding z-score [5]: 0.756
- PBM binding z-score [6]: 5.54
- PBM binding z-score [7]: 5.78
- PBM binding z-score [8]: 5.45
- PBM binding z-score [9]: 2.2
- PBM binding z-score [10]: 4.33
- PBM binding z-score [11]: 4.59
- PBM binding z-score [12]: 5.02
- PBM binding z-score [13]: 2.13
- PBM binding z-score [14]: 1.77
- PBM binding z-score [15]: 2.69
- PBM binding z-score [16]: 3.95
- PBM binding z-score [17]: 0.249
- PBM binding z-score [18]: 4.95
- PBM binding z-score [19]: 1.33
- PBM binding z-score [20]: 4.05

Sequence: TCATATGGGTAAAGGTGAAAGTCGAACGATATGA
- PBM binding z-score [1]: 0.574
- PBM binding z-score [2]: 1.13
- PBM binding z-score [3]: -0.287
- PBM binding z-score [4]: 1.09
- PBM binding z-score [5]: -0.607
- PBM binding z-score [6]: 3.53
- PBM binding z-score [7]: 5.17
- PBM binding z-score [8]: 5.52
- PBM binding z-score [9]: 4.64
- PBM binding z-score [10]: 5.69
- PBM binding z-score [11]: 3.36
- PBM binding z-score [12]: 3.75
- PBM binding z-score [13]: 1.24
- PBM binding z-score [14]: 0.532
- PBM binding z-score [15]: 0.852
- PBM binding z-score [16]: 0.764
- PBM binding z-score [17]: -0.418
- PBM binding z-score [18]: 1.66
- PBM binding z-score [19]: 0.221
- PBM binding z-score [20]: 1.79

Sequence: CCGACTGGGGCAGAAAGGTTACCGTACCATCCGG
- PBM binding z-score [1]: 0.26
- PBM binding z-score [2]: 0.695
- PBM binding z-score [3]: -0.0357
- PBM binding z-score [4]: 1.01
- PBM binding z-score [5]: -1.05
- PBM binding z-score [6]: 2.4
- PBM binding z-score [7]: 1.54
- PBM binding z-score [8]: 2.95
- PBM binding z-score [9]: 0.724
- PBM binding z-score [10]: 2.38
- PBM binding z-score [11]: 1.72
- PBM binding z-score [12]: 2.39
- PBM binding z-score [13]: -1.2
- PBM binding z-score [14]: -1.01
- PBM binding z-score [15]: 0.541
- PBM binding z-score [16]: 1.02
- PBM binding z-score [17]: -0.429
- PBM binding z-score [18]: 1.79
- PBM binding z-score [19]: -0.282
- PBM binding z-score [20]: 1.84

Sequence: TCATATAGGTAATGGTGAAAGTCGAACGATATGA
- PBM binding z-score [1]: -0.32
- PBM binding z-score [2]: 0.417
- PBM binding z-score [3]: -0.0652
- PBM binding z-score [4]: 0.263
- PBM binding z-score [5]: -0.188
- PBM binding z-score [6]: 1.22
- PBM binding z-score [7]: 1.43
- PBM binding z-score [8]: 2.42
- PBM binding z-score [9]: 3.89
- PBM binding z-score [10]: 3.12
- PBM binding z-score [11]: 3.77
- PBM binding z-score [12]: 2.74
- PBM binding z-score [13]: 1.66
- PBM binding z-score [14]: 1.7
- PBM binding z-score [15]: 0.415
- PBM binding z-score [16]: 0.253
- PBM binding z-score [17]: -0.311
- PBM binding z-score [18]: 0.342
- PBM binding z-score [19]: 0.0985
- PBM binding z-score [20]: 0.417

Sequence: AGAATGAGGTTATACGTAGATTAGGGAAGAAAGT
- PBM binding z-score [1]: 2.38
- PBM binding z-score [2]: 1.89
- PBM binding z-score [3]: 0.103
- PBM binding z-score [4]: 1.74
- PBM binding z-score [5]: 0.111
- PBM binding z-score [6]: 3.21
- PBM binding z-score [7]: 2.37
- PBM binding z-score [8]: 2.4
- PBM binding z-score [9]: 0.937
- PBM binding z-score [10]: 1.76
- PBM binding z-score [11]: 3.81
- PBM binding z-score [12]: 2.24
- PBM binding z-score [13]: 1.48
- PBM binding z-score [14]: 1
- PBM binding z-score [15]: 0.912
- PBM binding z-score [16]: 1.38
- PBM binding z-score [17]: 0.713
- PBM binding z-score [18]: 1.72
- PBM binding z-score [19]: 0.516
- PBM binding z-score [20]: 1.63

Sequence: CAAAGTAGGTCAAAGGTCAAAGTCGAGCCAACCA
- PBM binding z-score [1]: 8.51
- PBM binding z-score [2]: 7.21
- PBM binding z-score [3]: 5.79
- PBM binding z-score [4]: 7.26
- PBM binding z-score [5]: 3.36
- PBM binding z-score [6]: 7.84
- PBM binding z-score [7]: 14.1
- PBM binding z-score [8]: 11.4
- PBM binding z-score [9]: 14.4
- PBM binding z-score [10]: 13.2
- PBM binding z-score [11]: 8.81
- PBM binding z-score [12]: 9.31
- PBM binding z-score [13]: 4.15
- PBM binding z-score [14]: 2.43
- PBM binding z-score [15]: 4.72
- PBM binding z-score [16]: 7.22
- PBM binding z-score [17]: 2.39
- PBM binding z-score [18]: 8.98
- PBM binding z-score [19]: 3.23
- PBM binding z-score [20]: 5.92

Sequence: CCTCGGAGGACAACACGAGGTCAGAGCTGCCAGA
- PBM binding z-score [1]: 1.62
- PBM binding z-score [2]: 2.84
- PBM binding z-score [3]: 2.76
- PBM binding z-score [4]: 1.58
- PBM binding z-score [5]: -0.589
- PBM binding z-score [6]: 2.22
- PBM binding z-score [7]: 0.596
- PBM binding z-score [8]: 0.153
- PBM binding z-score [9]: -0.655
- PBM binding z-score [10]: -0.293
- PBM binding z-score [11]: 0.265
- PBM binding z-score [12]: 0.387
- PBM binding z-score [13]: -0.876
- PBM binding z-score [14]: -1.22
- PBM binding z-score [15]: 1.79
- PBM binding z-score [16]: 3.06
- PBM binding z-score [17]: 0.779
- PBM binding z-score [18]: 3.03
- PBM binding z-score [19]: 0.807
- PBM binding z-score [20]: 2.96

Sequence: TCAGGCAGGTGAAGGTAACTCAGGTACGCAGTCG
- PBM binding z-score [1]: 0.263
- PBM binding z-score [2]: 1.12
- PBM binding z-score [3]: -0.208
- PBM binding z-score [4]: 0.558
- PBM binding z-score [5]: -0.936
- PBM binding z-score [6]: 0.851
- PBM binding z-score [7]: 0.226
- PBM binding z-score [8]: 1.2
- PBM binding z-score [9]: 2.13
- PBM binding z-score [10]: 1.73
- PBM binding z-score [11]: 1.55
- PBM binding z-score [12]: 1.14
- PBM binding z-score [13]: -0.774
- PBM binding z-score [14]: -0.917
- PBM binding z-score [15]: 0.554
- PBM binding z-score [16]: 0.0794
- PBM binding z-score [17]: -0.029
- PBM binding z-score [18]: 0.355
- PBM binding z-score [19]: -0.103
- PBM binding z-score [20]: 0.92

Sequence: TGATATAGGTAAATGCTAGGTGAAAGTCCGATCT
- PBM binding z-score [1]: 0.297
- PBM binding z-score [2]: 0.127
- PBM binding z-score [3]: 0.0779
- PBM binding z-score [4]: -0.0435
- PBM binding z-score [5]: -0.105
- PBM binding z-score [6]: 1.62
- PBM binding z-score [7]: 1.45
- PBM binding z-score [8]: 1.84
- PBM binding z-score [9]: 1.05
- PBM binding z-score [10]: 1.44
- PBM binding z-score [11]: 4.45
- PBM binding z-score [12]: 3.66
- PBM binding z-score [13]: 0.978
- PBM binding z-score [14]: 0.956
- PBM binding z-score [15]: 0.829
- PBM binding z-score [16]: -0.09
- PBM binding z-score [17]: 0.293
- PBM binding z-score [18]: 0.178
- PBM binding z-score [19]: 1.15
- PBM binding z-score [20]: 0.212
